Experimental data published in PubChem BioAssay (EPA / NIEHS).
Several values for one entry are separate records, joined by “and”; a condition that tells them apart may be missing. Equal values may be shown once. Activity calls are given as the source filed them. Rule for the calls: active = hit-call score of the fitted dose curve at least 0.9, where 1 is the maximum; inactive = score below 0.9.

Tests used:
[1] = read-out: Plasminogen activator inhibitor-1 (PAI1), SERPINE1 (gene 5054); test: BSK_MyoF_PAI1: BioMAP Diversity Plus: MyoF Assay for Plasminogen activator inhibitor-1 (PAI1) Biomarker Activity (AID 2284256); details: primary human lung fibroblasts;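 note: PAI-1 protein level measured by ELISA in fibroblast cultures; PAI-1 read 24 h after compound addition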
Method in brief: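 Human lung fibroblasts (MyoF system) were exposed to test chemicals for 24 h, then PAI-1 was quantified by ELISA. Activity was fitted in the positive (signal-gain) direction relative to DMSO vehicle as baseline.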

[2] = read-out: Interferon-inducible T-cell alpha chemoattractant (ITAC), CXCL11 (gene 6373); test: BSK_hDFCGF_ITAC: BioMAP Diversity Plus: hDFCGF Assay for Interferon-inducible T-cell alpha chemoattractant (ITAC) Biomarker Activity (AID 2284251); details: primary human foreskin fibroblasts
Method in brief: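 Measured by ELISA, the chemokine level serves as the endpoint in human skin fibroblast primary cultures 24 h after compound addition. Increases relative to DMSO-treated wells define activity.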

[3] = read-out: Plasminogen activator inhibitor-1 (PAI1), SERPINE1 (gene 5054); test: BSK_KF3CT_PAI1: BioMAP Diversity Plus: KF3CT Assay for Plasminogen activator inhibitor-1 (PAI1) Biomarker Activity (AID 2284252); details: primary human keratinocytes with fibroblasts
Method in brief: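 In this co-culture of primary human keratinocytes and foreskin fibroblasts, PAI-1 was measured by ELISA at 24 h and fitted upward from DMSO.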

[4] = read-out: Interleukin-8 (IL8), CXCL8 (gene 3576); test: BSK_KF3CT_IL8: BioMAP Diversity Plus: KF3CT Assay for Interleukin-8 (IL8) Biomarker Activity (AID 2284254); details: primary human keratinocytes with fibroblasts
Method in brief: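 IL-8 by ELISA in primary human skin co-culture (keratinocytes plus fibroblasts) 24 h post-dose, DMSO as baseline. Cytotoxicity assessed in parallel by sulforhodamine B total-protein staining.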

In the case of `CC(c1cc(C(C)(C)C)cc(C(C)(C)C)c1O)c1cc(C(C)(C)C)cc(C(C)(C)C)c1O`, the outcome [1] is reported as “inactive”.

In the case of `CC(C)C(=O)OCCc1ccccc1`, the outcome [2] is reported as “inactive”, the outcome [3] is reported as “inactive” and the outcome [4] is reported as “inactive”.

`CCOC(=O)C1=NOC(c2ccccc2)(c2ccccc2)C1` was tested, and the outcome [1] was “inactive”.

In the case of `CCCCCCCO`, the outcome [1] is reported as “inactive”.

In the case of `CCCCCCCCCCCC(=O)N(C)CC(=O)O`, the outcome [2] is reported as “inactive”, the outcome [3] is reported as “inactive” and the outcome [4] is reported as “inactive”.

With `O=C(Cl)c1c(Cl)c(Cl)c(C(=O)Cl)c(Cl)c1Cl` the outcome [1] was “inactive”.

In the case of `CCCCCCOC(=O)CCCCC(=O)OCCCCCC`, the outcome [1] is reported as “inactive”.

For `CCCCCC1=CCCC1=O`, the outcome [1] was “inactive”.

In the case of `Nc1nc(N)nc(-c2ccccc2)n1`, the outcome [2] is reported as “inactive”, the outcome [3] is reported as “inactive” and the outcome [4] is reported as “inactive”.

For `C=CC(=O)OCCCCCCCC(C)C`, the outcome [1] was “inactive”.

With `CCCCCCC=O` the outcome [1] was “inactive”.

In the case of `c1ccc(Nc2cccc3ccccc23)cc1`, the AC50 [2] is reported as 30.1 µM (active) and 30.3 µM (active), the AC50 [3] is reported as 27.4 µM (active) and 26.5 µM (active) and the AC50 [4] is reported as 31.6 µM (active) and 29.4 µM (active).
